# Reference: ChEMBL document CHEMBL4513216, “Probing the Open Global Health Chemical Diversity Library for Multistage-Active Starting Points for Next-Generation Antimalarials” (ACS Infect Dis, 2020)
# The whole screen tested about 69,000 compounds, of which about 8,600 (12%) showed an effect of 50% or more. This is one part of a sample in which strong results are shown more often than they occur.
# Tested on: Plasmodium berghei
# Assay: Screen against P. berghei liver stage (PbLuc), transformed with Luciferase, at 10uM
# Type: functional, HepG2
# Conditions: tested at 10 uM
row,Compound,INHIBITION
1,Cc1cc(N2CCc3c(ncn3C)C2)n2nc(C(F)(F)F)nc2n1,20%
2,CC(C)Oc1cccc(C(=O)Nc2nncs2)c1,-16.8%
3,CC(Cc1cn(CCc2nc(N)cc(O)n2)nn1)c1ccccc1 (stereo not drawn),24.9%
4,CC(C)c1noc(C(C)N2CCN(Cc3cccnc3)CC2)n1 (stereo not drawn),15.5%
5,O=C(Nc1ccc(Br)cc1F)c1ccc(N2CCOCC2)nn1,52.3%
6,CCS(=O)(=O)N1CCc2c(cccc2NCc2ncc[nH]2)C1,27.6%
7,Cc1cnn(CCNCC(O)COc2ccc(Cl)cc2Cl)c1 (stereo not drawn),66.7%
8,CN(C)C(=O)c1sc2ncccc2c1C1CNCCO1 (stereo not drawn),12.8%
9,CCn1nc2c(cc1=O)CN(c1nc3ccccc3s1)CC2,37.7%
10,COC1COC2(CCN(C(=O)c3ccccc3F)CC2)C1 (stereo not drawn),62.9%
11,Cc1ncsc1C(=O)N1CCCC1c1c(C)nn(C)c1Cl (stereo not drawn),-0.96%
12,COc1cc(C2CC(=O)Nc3c2nc2n3CCCC2)cc2c1OCO2 (stereo not drawn),34%
13,CCCn1ccnc1-c1nccn1CCN(C)C,34.1%
14,c1cnc(-c2nc(CN3CCC(c4ccn[nH]4)CC3)cs2)nc1,12.8%
15,CCc1nnc2n1CC(CNc1cnc3ccccc3n1)CC2 (stereo not drawn),27.6%
16,c1cnn(CCNCc2ccc(N3CCCCC3)cc2)c1,-10.8%
17,CCc1cc(=O)n(CC(=O)N2CCC(C)CC2)c(-c2cccc(F)c2)n1,17.6%
18,CC(C)SCC(=O)N1CCc2c(nc(N(C)C)nc2N(C)C)C1,61.1%
19,Cc1nn(C)c(C)c1-c1cnc(CC2CCNCC2)cn1,21.1%
20,O=C(c1csc(-c2ccco2)n1)N1CCOc2ncccc21,-178%
21,CC(C)(CCS(C)(=O)=O)CNC(=O)NC1CCCC1(C)C (stereo not drawn),-21.9%
22,CN(C)c1ncccc1NC(=O)C1CN(Cc2ccccc2)CCO1 (stereo not drawn),85.1%
23,CCN(CC)CCn1cc(NC2CCSCC2)cn1,-3.21%
24,Cc1nc(C)n(CC2CCCN(c3ncnc4[nH]ccc34)C2)n1 (stereo not drawn),5.13%
25,CCC1=N[C@@]2(CC[C@@H]3CN(Cc4ccccc4C)C[C@@H]32)C(=O)N1C,46.6%
26,Cn1cccc1C(O)CNS(=O)(=O)c1ccccc1F (stereo not drawn),51%
27,NC(=O)c1ccc(N2CCCCC2)c(NC(=O)c2cc(Br)ccc2F)c1,86.8%

row,Compound,INHIBITION
1,CCN(Cc1ccc(Cl)c(Cl)c1)C(=O)CCn1cncn1,19.3%
2,NC(=O)N1CCC2(CC1)CN(c1ccsc1)C(=O)CO2,54.6%
3,Fc1ccccc1CN1C[C@@H]2OCCN(c3ncccn3)[C@@H]2C1,42.7%
4,COC(=O)C1CN(Cc2ccn(-c3ccc(F)cc3)n2)CCO1 (stereo not drawn),-173%
5,CN(CC1(O)CCCC1)C(=O)c1cccc(Nc2cnccn2)c1,22%
6,COCCN1CCc2c(CNC(=O)c3nccn3C)cncc2C1,43.9%
7,Cc1n[nH]c(C)c1CCC(=O)N1CCc2c(nc[nH]c2=O)C1,10.7%
8,Cc1cnc(NCCCN2CCCCC2CO)nc1 (stereo not drawn),20.8%
9,CCOC(=O)C1(Cc2cccc(OC)c2)CCN(Cc2ccon2)CC1,55.7%
10,CC1CCCN(C(=O)NCCCn2cncn2)C1 (stereo not drawn),9.45%
11,CC(NC(=O)NCC1(O)CCC1)c1ccc(OCC2CC2)c(F)c1 (stereo not drawn),13.4%
12,COc1cccc2sc(N3CCN(C(=O)c4cc(C)on4)CC3)nc12,17.1%
13,COC(=O)c1cc(OCC2CCC2)cc(C(=O)N[C@@H]2CNCC[C@H]2O)c1,11.9%
14,CCNC(=O)[C@@H]1CCCN1[C@@H](C(=O)NC)c1ccccc1,-1.12%
15,CCC(C(=O)NCc1csc(-c2ncccn2)n1)n1cccn1 (stereo not drawn),60.4%
16,CNC(=O)C1(CCCc2ccccn2)CN(Cc2coc(C)n2)C1,14.6%
17,Cc1nn(C)c(C)c1CN(C)C(=O)c1cc(NC(=O)C2CC2)n(C)n1,44.05%
18,COc1ccc(C2CCCN2C(=O)NCCn2ccnc2)cc1 (stereo not drawn),21.425%
19,Cc1nc(COC[C@@H]2CC[C@H]3[C@H](CCN3c3ccccn3)O2)cs1,-106%
20,C[C@@H]1CN(C2CCN(c3ccccc3)CC2)CC[C@@]1(O)C1CCOCC1,-2.61%
21,Cc1ccc(S(=O)(=O)N2CCN(CCCn3ccnc3)CC2)cc1,81%
22,Cc1nc(C)n(CC2CCCN(CCC(=O)NC3CCCC3)C2)n1 (stereo not drawn),-8.11%
23,Cc1csc(N2CCCN(C(=O)c3ccoc3C)CC2)n1,15.3%
24,CCn1cc2c(n1)C(COCC1CC1)CN(c1ccc(C)nn1)C2 (stereo not drawn),41%
25,c1cc(CN2CCc3ncc(CN4CCCCC4)n3CC2)cs1,20.9%
26,COCCNC(=O)CN1CC=C(n2c(C)nc(=O)c3ccccc32)CC1,6.33%
